In all, about 59,000 compounds went through this assay and about 6,200 (11%) were called active. Not shown: some 9% with an inconclusive outcome. Rule as the data show it: active = max dye-equivalent concentration above about 10 nM; inconclusive = mostly about 1.1 nM to 9.6 nM; inactive = weaker than that. Shown is part of a subset that was picked to be rich in actives. More than one record can exist for a structure, and the calls need not agree.
Assay: qHTS Assay for Spectroscopic Profiling in 4-MU Spectral Region
Details: compound autofluorescence, 340/450 nm, 4-MU equivalents; active compounds read high
Outline: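 Intrinsic fluorescence at 340/450 nm (ex/em) was read after 15 min at room temperature in pH 8.0, 100 mM Tris. Each compound concentration expressed as 4-MU-equivalent concentration from a six-point 4-MU standard series on each plate.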
With `CN(C(=O)c1ccccn1)c1nnc(-c2ccccn2)s1` the max dye-equivalent concentration was “inactive”.
For `Cc1cc(=O)n2nc(N3CCCC(C(=O)N4CCN(C)CC4)C3)sc2n1` (configuration not stated), the max dye-equivalent concentration was “inactive”.
For `CN1c2ccccc2-c2nc3ccccc3n2C1c1ccco1` (configuration not stated), the max dye-equivalent concentration was 2800 nM (active).
In the case of `COc1ccc2[nH]cc(CCNc3nc(-c4cccc(NS(C)(=O)=O)c4)nc4ccccc34)c2c1`, the max dye-equivalent concentration is reported as “inactive”.
In the case of `Cc1cc2c(=O)n(C)c(SCC(=O)c3cc4ccccc4o3)nc2s1`, the max dye-equivalent concentration is reported as “inactive”.
With `CCOC(=O)c1sc(NC(=S)n2cc(C)cn2)c(C(=O)OCC)c1C` the max dye-equivalent concentration was “inactive”.
In the case of `Cc1ccc(Oc2ccc(N)cc2)cc1`, the max dye-equivalent concentration is reported as “inactive”.
For `CCOC(=O)c1ccc(COC(=O)c2cc(=O)[nH]c3ccccc23)o1`, the max dye-equivalent concentration was 33 nM (active).
In the case of `CCCOc1ccc(NC(=O)C2CCCNC2=O)cc1` (configuration not stated), the max dye-equivalent concentration is reported as “inactive”.
In the case of `CCOC(=O)C1(C(F)(F)F)N=C(N(C)C)OC(N(C)C)=N1`, the max dye-equivalent concentration is reported as “inactive”.
For `CCCCN(C)C(=O)C1CCN(Cc2ccccn2)CC1`, the max dye-equivalent concentration was “inactive”.
With `CCc1cc2c(=O)c(-c3ccon3)c(N)oc2cc1OC` the max dye-equivalent concentration was “inactive”.
With `Cc1cc(C)nc(SCc2nnc(SCC(=O)OC3CCCCC3)o2)n1` the max dye-equivalent concentration was “inactive”.
In the case of `CC(C)Cn1c(CCC(=O)O)ccc1-c1cccs1`, the max dye-equivalent concentration is reported as 350 nM (active).
In the case of `O=C(NCCSc1ccccc1)c1ccco1`, the max dye-equivalent concentration is reported as “inactive”.
For `Cc1noc(C)c1C(=O)NC(C)c1ccc2c(c1)OCO2` (configuration not stated), the max dye-equivalent concentration was “inactive”.
In the case of `O=C(CCc1ccccc1)Nc1ccc(NC(=O)C2CC2)nc1`, the max dye-equivalent concentration is reported as “inactive”.
For `CC(=O)Nc1ccc(N2CCOCC2)c(C(=O)Nc2cccc(C)c2)c1`, the max dye-equivalent concentration was “inactive”.
With `C=CCSc1nc2ccccc2[nH]1` the max dye-equivalent concentration was “inactive”.
In the case of `O=C(Cn1c(=O)sc2ccccc21)Nc1ccc2c(c1)OCCO2`, the max dye-equivalent concentration is reported as “inactive”.
In the case of `Cc1cc(C)c(C#N)c(SCc2ccccc2C(=O)O)n1`, the max dye-equivalent concentration is reported as 13 nM (active).
With `CCOc1ccccc1N(CC(=O)NC1CCCCC1)C(=O)CCCC(=O)Nc1ccccn1` the max dye-equivalent concentration was “inactive”.
In the case of `O=C(c1csnn1)N1CCC[C@@]2(CCN(Cc3nccs3)C2)C1`, the max dye-equivalent concentration is reported as “inactive”.
For `COc1ccc(N2CCN(C(c3cc4ccc(C)cc4[nH]c3=O)c3nnnn3C3CCCC3)CC2)cc1` (configuration not stated), the max dye-equivalent concentration was “inactive”.
For `Cc1nc2cnc(N3CCNCC3)nc2n(Cc2ccc(F)cc2)c1=O`, the max dye-equivalent concentration was 98 nM (active).
For `CCOCCCNC(=O)c1c[nH]c2cc(C)ccc2c1=O`, the max dye-equivalent concentration was “inactive”.
For `COc1cc2c(cc1OC)C(c1ccncc1)CC(=O)N2` (configuration not stated), the max dye-equivalent concentration was “inactive”.
In the case of `O=C(NCCc1ccc2c(c1)OCCO2)c1cc2ccccc2o1`, the max dye-equivalent concentration is reported as “inactive”.
For `COc1cccc(NC(=O)Cn2cnc3sc(C)c(S(=O)(=O)N4CCN(C)CC4)c3c2=O)c1`, the max dye-equivalent concentration was “inactive”.
With `O=C(NCc1ccco1)c1cc(-c2cccnc2)nc2ccc(Cl)cc12` the max dye-equivalent concentration was “inactive”.
In the case of `O=C1CCC(C(=O)Nc2ccc(OC(F)F)cc2)N1` (configuration not stated), the max dye-equivalent concentration is reported as 18 nM (active).
With `Cc1ccccc1C(OCC(O)CN1CCCCC1CCO)c1ccccc1` (configuration not stated) the max dye-equivalent concentration was “inactive”.
For `CCOC(=O)CSc1nnc(NC(=O)c2cccc(S(=O)(=O)N3CCCCC3)c2)s1`, the max dye-equivalent concentration was “inactive”.
For `O=C(c1csnn1)N1CCC2(CC1)CN(c1ncccn1)C2`, the max dye-equivalent concentration was “inactive”.
In the case of `Cc1cccc(-c2noc(-c3ccc(F)cc3)n2)c1`, the max dye-equivalent concentration is reported as “inactive”.
With `Cn1cnc2c1c(=O)n(Cc1c(Cl)cccc1Cl)c(=O)n2C` the max dye-equivalent concentration was “inactive”.
For `CCN(CC)CCNC(=O)c1cc(S(C)(=O)=O)ccc1OC`, the max dye-equivalent concentration was 10 nM (active) and the outcome was “inactive”.
In the case of `CC(C(=O)Nc1ccccc1-c1ccccc1)N1CCOCC1` (configuration not stated), the max dye-equivalent concentration is reported as “inactive”.
In the case of `COC(=O)c1ccc(C2C3=C(Nc4nnnn42)c2ccccc2OC3)cc1` (configuration not stated), the max dye-equivalent concentration is reported as 59 nM (active).
For `CC(C[N+](C)(C)C)OC(N)=O` (configuration not stated), the max dye-equivalent concentration was “inactive”.
With `COC(=O)c1ccc(NCC(=O)c2ccccc2)cc1` the max dye-equivalent concentration was “inactive”.
With `CC(=O)Nc1ccn(Cc2c(F)cccc2Cl)n1` the max dye-equivalent concentration was “inactive”.
For `CC1(C)C2CCC1(C)C(OC(=O)CCn1ccnc1)C2` (configuration not stated), the max dye-equivalent concentration was “inactive”.
For `Cc1cc2c(cc1C)NC1=C(N2)O[C@H](c2c[nH]c3ccc(COc4ccccc4)cc23)C1=O`, the max dye-equivalent concentration was “inactive”.
For `COc1ccccc1NC(=O)C1=C(C)Nc2ncnn2C1c1ccc(C)o1` (configuration not stated), the max dye-equivalent concentration was “inactive”.
In the case of `Cc1ccc(NC(=O)Cn2nc(C)c3ccccc3c2=O)c(C)c1`, the max dye-equivalent concentration is reported as “inactive”.
With `COc1ccc(CCn2nnnc2C(c2ccccc2)N2CCN(C)CC2)cc1OC` (configuration not stated) the max dye-equivalent concentration was “inactive”.
For `O=C1C(=O)N(CCN2CCOCC2)C(c2ccccn2)/C1=C(/O)c1ccc(Cl)cc1` (configuration not stated), the max dye-equivalent concentration was “inactive”.
For `COc1ccc(S(=O)(=O)N2CCOCC2)cc1C(=O)Nc1nc2ccccc2s1`, the max dye-equivalent concentration was 35 nM (active).
With `COc1cccc(N2CC(C(=O)Nc3c(C)cccc3C)CC2=O)c1` (configuration not stated) the max dye-equivalent concentration was 20 nM (active).
In the case of `CCOc1ccccc1NC(=O)Nc1cc(OC)ccc1OC`, the max dye-equivalent concentration is reported as “inactive”.
With `C#CCNc1nc(C(C)C)nc2c1nnn2Cc1ccccc1F` the max dye-equivalent concentration was “inactive”.
In the case of `CC(C)c1cc(CN(C)C)c(O)c(C(C)(C)C)c1`, the max dye-equivalent concentration is reported as “inactive”.
For `O=C(CN1CCOCC1)N1CCCc2c1c(=O)oc1ccc(OCc3ccccc3)cc21`, the max dye-equivalent concentration was 45 nM (active).
In the case of `CC(C(=O)O)N1C(=O)c2cccc3cccc1c23` (configuration not stated), the max dye-equivalent concentration is reported as 15 nM (active).
For `CCN1C(=O)/C(=C\N2CCN(c3ccccc3)CC2)SC1=S`, the max dye-equivalent concentration was “inactive”.
